Assay results taken from PubChem BioAssay (NCATS).
Records with an inconclusive call do not appear. Entries that show only a call come without a potency. Unmarked numbers belong to inactive results. Activity calls are given as the source filed them. The call rests on the fitted dose curve; in most records, active means well fitted curve in the direction sought with a large enough effect; inconclusive means small, poorly fitted or top-dose-only effect, or another doubt; inactive means no such curve, though single readings can be large; an effect the other way counts as inactive or inconclusive.

Assays:
[1] = molecular target: Cellular tumor antigen p53 (Homo sapiens) (UniProt P04637); test: Primary qHTS for small molecule compounds that upregulate eGFP-tagged delta133p53alpha (in N-terminal) cells. (AID 2060322); details: NCI-H358 eGFP-delta133p53alpha fluorescence, 24 h; activation: active compounds read high; further: nearly all actives have a fitted effect of over 75% in size; further: potency means the concentration at half of the fitted maximal effect; on activation: series mostly up to about 56 µM
In short: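 NCI-H358 cells pre-induced 24 h with 10 ng/ml doxycycline to express N-terminal eGFP-delta133p53alpha, then dosed 24 h at 37C without doxycycline; fixed, Hoechst-stained, GFP intensity by laser scanning cytometry, normalized to DMSO (0%) and 57.5 uM 5-azacytidine (100%).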

[2] = molecular target: Aldehyde dehydrogenase, mitochondrial (Homo sapiens) (UniProt P05091); test: qHTS for Inhibitors of the Aldehyde Dehydrogenase Family (ALDH2) Primary screen (AID 2061308); further: nearly all actives have a fitted effect of over 55% in size
[3] = molecular target: Retinaldehyde dehydrogenase 3 (Homo sapiens) (UniProt P47895); test: qHTS for Inhibitors of the Aldehyde Dehydrogenase Family (ALDH1A3) Primary screen (AID 2061315)

Cellular tumor antigen p53 (Homo sapiens), sequence (P04637 whole entry, looked up): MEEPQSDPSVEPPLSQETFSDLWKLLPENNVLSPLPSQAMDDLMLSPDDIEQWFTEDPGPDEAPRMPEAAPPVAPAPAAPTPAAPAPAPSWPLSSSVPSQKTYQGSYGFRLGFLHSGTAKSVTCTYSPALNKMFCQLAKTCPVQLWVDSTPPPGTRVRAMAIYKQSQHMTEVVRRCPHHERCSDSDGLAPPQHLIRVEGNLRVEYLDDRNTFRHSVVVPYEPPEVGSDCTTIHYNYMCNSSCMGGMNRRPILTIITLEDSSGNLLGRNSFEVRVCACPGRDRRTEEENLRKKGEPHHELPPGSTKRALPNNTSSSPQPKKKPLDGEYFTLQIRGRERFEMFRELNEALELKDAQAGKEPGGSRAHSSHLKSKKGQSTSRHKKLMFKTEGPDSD

Row | SMILES | activation [1] | activity change, negative = inhibition [2] | activity change, negative = inhibition [3] | Potency [1] | Potency [2] | Potency [3]
1 | CC1OC(O[C@H]2[C@@H](O)C[C@@]3(C)C([C@H](O)C[C@]4(C)C3CC=C3C5CC(C)(C)CC[C@]5(C(=O)OC5OC(CO)C(O)C(O)C5OC5OCC(OC6OCC(OC7OCC(O)C(O)C7O)C(O)C6O)C(OC6OCC(O)(CO)C6O)C5O)CC[C@]34C)[C@]2(C)CO)C(O)C(O)C1O (stereo partly specified) | -6.11% | -1.36% [at 11.2 µM] | -4.53% [at 11.2 µM] |  |  | 
2 | C=C(C)C(=O)OC1CC2(C)OC(=CC2=O)C(=C)CC2OC(=O)C(=C)C12 (stereo unspecified) |  |  |  | 4.67 µM (active) | inactive | inactive
3 | C=C1CC23CC1CCC2C12OC(=O)C(C)(C(O)C(O)C1O)C2C3C(=O)O (stereo unspecified) | 2.68% |  |  |  | inactive | inactive
4 | C=C1CCC[C@]2(C)CC[C@@](O)(C(=C)C(=O)O)C[C@@H]12 | 24.1% |  |  |  | inactive | inactive
5 | C/C(=C\CO)CC/C=C(\C)C(=O)O[C@H]1[C@H](OC2OC=C(C(=O)O)C3CCC(C)(O)C23)O[C@H](CO)[C@@H](O)[C@@H]1O (stereo partly specified) | -22.3% |  |  |  | inactive | inactive
6 | CCC(C)C(=O)OC1CC(O)C23C4OCC5(C(O)CC2C1(C)C(O)O4)C3C(=O)CC1(C)C(c2ccoc2)CC2OC215 (stereo unspecified) | 22.1% |  |  |  | inactive | inactive
7 | Cc1cc(O[C@@H]2O[C@H](COC(=O)CC(=O)O)[C@@H](O)[C@H](O)[C@H]2O)c(C(C)C)cc1O | 0.763% |  |  |  | inactive | inactive
8 | C=C(C)[C@@H]1CC[C@]2(C)CC[C@]3(C)C(CCC4[C@@]5(C)CC[C@H](O)C(C)(C)C5CC[C@]43C)C12 (stereo partly specified) | -19.6% |  |  |  | inactive | inactive
9 | Cc1nc2sc(C(=O)NCc3ccncc3)c(N)c2c(C)c1Cl | 11% |  |  |  | inactive | inactive
10 | C/C=C(/C)C(=O)OC1CC(C)(C)CC2C3=CCC4C5(C)CCC(OC6OC(C)C(OC7OC(C(=O)O)C(O)C(OC8OC(CO)C(O)C(O)C8OC8OC(CO)C(O)C(O)C8O)C7O)C(O)C6O)C(C)(C)C5CCC4(C)C3(C)C(OC(=O)/C=C/C=C/C=C/CCC)C(OC(C)=O)C12CO (stereo unspecified) | 14.5% | 6.9% [at 11.2 µM] | 9.07% [at 11.2 µM] |  |  | 
11 | C[C@@H]1O[C@@H](O[C@H]2[C@@H](OC(=O)[C@]34CCC(C)(C)CC3C3=CCC5[C@@]6(C)C[C@H](O)[C@H](O[C@@H]7O[C@H](C(=O)O)[C@@H](O)[C@H](O)[C@H]7O)[C@@](C)(C(=O)O)C6CC[C@@]5(C)[C@]3(C)CC4)OC[C@H](O)[C@@H]2O)[C@H](O)[C@H](O)[C@H]1O[C@@H]1OC[C@@H](O)[C@H](O)[C@H]1O (stereo partly specified) | -8.93% |  |  |  | inactive | inactive
12 | COc1cc(C/C(=C/NC(C)=O)N(CC(=O)Cc2ccccc2)C(C)=O)cc2c1OCO2 | -26% |  |  |  | inactive | inactive
13 | C=C1C[C@]23C[C@H]1CC[C@H]2[C@]1(C)CCC[C@@]2(CO)C(=O)O[C@H]([C@H]21)[C@@H]3O | -6.11% |  |  |  | inactive | inactive
14 | CCC(C)C(=O)O[C@H]1C[C@](C)(O)[C@]23OC(C)(C)[C@H](C[C@H](OC(=O)c4ccccc4)[C@]2(COC(C)=O)[C@H]1OC(=O)C(C)CC)[C@H]3OC(C)=O (stereo partly specified) | 11.5% |  |  |  | inactive | inactive
15 | CC/C=C\CC1C(=O)C=CC1(CCCCC1CCC(=O)O1)OC(C)=O (stereo unspecified) | 9.92% |  |  |  | inactive | inactive
16 | CCC(C)/C=C(C)/C=C/C1=CC2=C(Cl)C(=O)C(C)(OC(C)=O)C(=O)C2=CN1CCCCC(N)C(=O)O (stereo unspecified) | -16.8% |  |  |  | inactive | inactive
17 | COC(=O)/C=C/C=C/C(=O)OC1C=C2COC(=O)C2(O)C2(C)CCCC(C)(C)C12 (stereo unspecified) | -4.58% |  |  |  | inactive | inactive
18 | CCOCc1cc(OC)c(-c2ccc(C[C@H](NC(=O)c3c(F)cccc3F)C(=O)O)cc2)c(OC)c1 | -5.67% |  |  |  | inactive | inactive
19 | O=C(OCc1cccc(O)c1O[C@@H]1O[C@H](CO)[C@@H](O)[C@H](O)[C@H]1O)C1(O)C(=O)C2C=CC1C1C=CC(=O)C(O)(C(=O)OCc3cccc(O)c3O[C@@H]3O[C@H](CO)[C@@H](O)[C@H](O)[C@H]3O)C21 (stereo partly specified) | -29.8% |  |  |  | inactive | inactive
20 | Cc1ccc(S(=O)(=O)N2CCC[C@H]2c2ccc(F)cc2)cc1 | 8.93% |  |  |  | inactive | inactive
21 | C=C[C@H]1[C@H](O[C@@H]2O[C@H](CO[C@@H]3OC[C@](O)(CO)[C@H]3O)[C@@H](O)[C@H](O)[C@H]2O)OC=C2C(=O)OCC[C@H]21 | 5.36% |  |  |  | inactive | inactive

Row | SMILES | activation [1] | activity change, negative = inhibition [2] | activity change, negative = inhibition [3] | Potency [1] | Potency [2] | Potency [3]
22 | C[C@@H]1CC[C@@]23CC[C@]4(C)[C@@](C=CC5[C@@]6(C)CC[C@H](O)C(C)(C)C6CC[C@]54C)(OC2=O)C3[C@H]1C (stereo partly specified) | 12.2% |  |  |  | inactive | inactive
23 | COC1OC(OC)C(O)(CCC2(C)C(C)CCC3(C)C2CC(O)C(O)C32CO2)C1O (stereo unspecified) | 0.763% |  |  |  | inactive | inactive
24 | CC1(C)CC[C@]2(C(=O)O[C@@H]3O[C@H](CO[C@@H]4O[C@H](CO)[C@@H](O)[C@H](O)[C@H]4O)[C@@H](O)[C@H](O[C@@H]4O[C@H](CO)[C@@H](O)[C@H](O)[C@H]4O)[C@H]3O)[C@H](O)C[C@]3(C)C(=CCC4[C@@]5(C)CC[C@H](O[C@@H]6OC[C@@H](O)[C@H](O)[C@H]6O)[C@@](C)(C(=O)O)C5CC[C@]43C)[C@@H]2C1 (stereo partly specified) | 7.63% |  |  |  | inactive | inactive
25 | COc1c2ccoc2nc2c(OC)c(O[C@@H]3O[C@@H](C)[C@H](O)[C@@H](O[C@@H]4O[C@H](CO)[C@@H](O)[C@H](O)[C@H]4O)[C@H]3OC(C)=O)ccc12 | 27.7% |  |  |  | inactive | inactive
26 | O=C(O)CC/C=C\C[C@H]1CO[C@@H](c2ccccc2Cl)O[C@H]1c1ccccc1O | -9.67% |  |  |  | inactive | inactive
27 | C[C@@H]1O[C@@H](O[C@H]2[C@H](O)[C@@H](O)[C@H](OC[C@H]3O[C@@H](OC(=O)[C@]45CCC(C)(C)C[C@H]4C4=CCC6[C@@]7(C)C[C@@H](O)[C@H](O)[C@@](C)(CO)C7[C@H](O)C[C@@]6(C)[C@]4(C)CC5)[C@H](O)[C@@H](O)[C@@H]3O)O[C@@H]2CO)[C@H](O)[C@H](O)[C@H]1O (stereo partly specified) | 16% |  |  |  | inactive | inactive
28 | O=C(N[C@@H]1CCCc2c1cnn2-c1ccc(F)cc1F)c1ccccn1 | 12.3% |  |  |  | inactive | inactive
29 | CC(CCC1(O)OC2CC3C4CC=C5C[C@@H](O[C@@H]6O[C@H](CO)[C@@H](O[C@@H]7O[C@@H](C)[C@H](O)[C@@H](O)[C@H]7O)[C@H](O)[C@H]6O[C@@H]6O[C@@H](C)[C@H](O)[C@@H](O)[C@H]6O)CC[C@]5(C)C4CC[C@]3(C)[C@@]2(O)[C@@H]1C)CO[C@@H]1O[C@H](CO)[C@@H](O)[C@H](O)[C@H]1O (stereo partly specified) | -8.04% |  |  |  | inactive | inactive
30 | CC1=CC2/C=C(\C)CC[C@@H](O)[C@@H](O)[C@@H]3O[C@@H]3C(=O)[C@]23C(=O)N[C@@H](CC(C)C)[C@@H]3[C@@H]1C (stereo partly specified) | 0% |  |  |  | inactive | inactive
31 | CO[C@H]1[C@@H](O)[C@H](O[C@H]2CC[C@@]3(C)C(CCC4C3CC[C@]35COC6(COC(=O)C6)C3CCC45O)C2)O[C@@H](C)[C@@H]1OC1OC(CO)C(OC2OC(CO)C(O)C(O)C2O)C(O)C1O (stereo partly specified) | 6.87% |  |  |  | inactive | inactive
32 | CCCN(CCc1ccsc1)C1CCc2c(O)cccc2C1 (stereo unspecified) | 2.68% |  |  |  | inactive | inactive
33 | CC1(C)CC[C@]2(C(=O)O)CC[C@]3(C)C(=CCC4[C@@]5(C)C[C@H](O)[C@H](O[C@@H]6OC[C@H](O)[C@H](O)[C@H]6O)[C@@](C)(CO)C5CC[C@]43C)[C@@H]2C1 (stereo partly specified) | -9.16% |  |  |  | inactive | inactive
34 | CC(C)C1(O)C=C2C(=O)CC3C(C)(C(=O)O)CCCC3(C)C2CC1 (stereo unspecified) | -12.2% |  |  |  | inactive | inactive
35 | C=C(C)[C@@]1(O)C[C@@]2(C)C(=CC1=O)CC[C@@H](O)[C@@H]2C | -3.82% |  |  |  | inactive | inactive
36 | COC(=O)C1=CO[C@@H](O[C@@H]2O[C@H](CO)[C@@H](O)[C@H](O)[C@H]2O)[C@@H]2C(COC(C)=O)=C[C@H](O)[C@H]12 | -14.5% |  |  |  | inactive | inactive
37 | C=C[C@]1(C)C[C@H](O)[C@@H]2[C@H](OC(=O)[C@@H]2C)C1/C(C)=C/O[C@@H]1O[C@H](CO)[C@@H](O)[C@H](O)[C@H]1O (stereo partly specified) | -27.7% |  |  |  | inactive | inactive
38 | COc1ccc(C2(O)c3ccccc3NC(=O)C2OC)cc1 (stereo unspecified) | -2.29% |  |  |  | inactive | inactive
39 | CC[C@H]1OC(=O)[C@H](C)[C@@H](O[C@H]2C[C@@](C)(OC)[C@@H](O)[C@H](C)O2)[C@H](C)[C@@H](O[C@H]2O[C@H](C)C[C@H](N(C)C)[C@H]2O)[C@](C)(O)C[C@@H](C)C(=O)[C@H](C)[C@@H](O)[C@]1(C)O | 9.67% |  |  |  | inactive | inactive
40 | CC(C)(C)OC(=O)N1CCC(OCc2nc(-c3ccncc3)no2)CC1 | -3.34% |  |  |  | inactive | inactive
41 | C/C=C/C=C/C(O)=C1\C(O)=C(C)C(=O)[C@@]2(C)OC(=O)[C@@](C)(NC(=O)/C=C/C(=O)O)[C@@H]12 | 10.7% |  |  |  | inactive | inactive
42 | CC(C)(O)C(O)C(=O)OCc1ccc(O[C@@H]2O[C@H](CO)[C@@H](O)[C@H](O)[C@H]2O)cc1 (stereo partly specified) | 8.4% |  |  |  | inactive | inactive
